The entries come from a sample that favours hits as a whole.
mHTT CaM bind: mHTT-calmodulin interaction abrogation; P42858; AlphaScreen His-mHTT/GST-CaM binding, luminescence; inhibition, % at 15 µM; 190,000 compounds, 3.6% hits
Pf apPOL inh: Pf-apPOL DNA polymerase inhibition; Recombinant Pf-apPOL, molecular beacon fluorescence, 1.5 h; AID 1794808; inhibition, % at 10 µM; 210,000 compounds, 0.25% hits
Numbers stand for hits; 0 = inactive; - = no result shown. Cut-off read from the data, not from the text of the source: active = inhibition above about 50%; inactive = the rest.

SMILES	mHTT CaM bind	Pf apPOL inh
COc1ccc(Cl)cc1NC(=O)c1c(NCc2cccnc2)sc2c1CCC2	93	0
COc1cc(/C=C/[N+](=O)[O-])cc(Cl)c1OCc1cccc(C(=O)O)c1	57	0
CS(=O)(=O)N(Cc1ccc(C(=O)Nc2ccc(F)cc2)cc1)c1ccccc1	0	50
COc1cccc(NC(=O)c2cc(S(=O)(=O)N3CCc4ccccc43)ccc2F)c1	0	0
COc1cc(/C=C2\NC(=O)NC2=O)cc(Cl)c1OCc1cccc(C(=O)O)c1	0	0
O=C(c1cc(Sc2ccc(F)cc2)nc2ccccc12)N1CCOCC1	0	0
COc1ccc(CC(=O)Nc2ccc(N3CCCC3=O)c(OC)c2)cc1OC	0	0
Cc1cc(N2CCN(C)CC2)nc2ccc(NC(=O)/C=C/c3cccnc3)cc12	0	0
Cn1nc([N+](=O)[O-])nc1Sc1cccc2cccnc12	66.1	0
COc1ccc(NC(=O)C2CC(=O)N(CCc3c[nH]c4ccc(C)cc34)C2)cc1 (stereo not drawn)	0	0
CCc1ccc(-n2c(SCC(=O)Nc3ccc(OC)cc3OC)nc3[nH]ncc3c2=O)cc1	68	0
CCCCC(=O)Nc1c(-c2ccc(C)cc2)nc2ccccn12	0	0
COc1ccc(N2C(=O)C3CCCN3C2c2ccc(Cl)cc2)cc1Cl (stereo not drawn)	0	0
CC1(C)CC(=O)C2=C(C1)Nc1ccccc1NC2c1cccc([N+](=O)[O-])c1 (stereo not drawn)	0	0
O=c1c(N=Cc2ccccc2)cc2[nH]c3ccccc3c2n1-c1ccccc1	99	0
COc1ccc(NC(=O)c2c(NCc3ccccn3)sc3c2CCCC3)c(OC)c1	53.0	0
CCC(C(=O)N1CCc2c(c(-c3nnc(-c4ccccc4F)o3)nn2C)C1)c1ccccc1 (stereo not drawn)	53	0
CCn1cc2c3c(cccc31)CN(C(=O)c1cccc(F)c1)CC2	0	0
CCOc1ccc(CNS(=O)(=O)c2ccc3[nH]c4c(c3c2)CCCCC4)cc1	55	0
COc1ccc(N=Cc2ccc([N+](=O)[O-])cc2[N+](=O)[O-])cc1	0	0
O=C1c2ccccc2C(=O)c2c1ccc(C(=O)N1CCN(c3ccccn3)CC1)c2NCCO	78	0
CN1C(=O)C2C(N=CN2CCCO)N(C)C1=O (stereo not drawn)	0	-
CCc1ccc(-c2cn3cc(C(=O)NCCN4CCN(C)CC4)ccc3n2)cc1	0	0
CC(=O)N1CCc2cc(S(=O)(=O)NCc3ccccn3)ccc21	0	0
COc1ccc(NC(=O)ON=c2oc3cc4c(cc3c3c2CCC3)CCC2(CCCCC2)O4)cc1OC	0	0
SMILES	mHTT CaM bind	Pf apPOL inh
COc1cc(/C=C2/SC(=Nc3ccccc3Cl)NC2=O)cc(OC)c1	0	0
COc1cccc(-c2ccc(CN3C(C)C(=O)N(Cc4cn(Cc5ccco5)nn4)CCS3(=O)=O)cc2)c1OC (stereo not drawn)	0	0
COc1ccc(NC(=O)Cn2c(C)c(C=O)c3ccccc32)cc1	0	0
O=[N+]([O-])c1c(Cl)cc(O)c2c1C1C=CCC1C(c1ccccc1)N2 (stereo not drawn)	75	0
O=C(CSc1nc2[nH]ncc2c(=O)n1-c1cccc(C(F)(F)F)c1)c1ccccc1	0	0
Cc1ccc(S(=O)(=O)N2C=Cc3ccccc3C2c2c[nH]c3ccccc23)c(C)c1 (stereo not drawn)	55	0
CCOC(=O)c1cc(-c2ccccc2)sc1NC(=O)c1cccc([N+](=O)[O-])c1	-	0
Cc1ccc2nc(/C(C#N)=C/c3ccc(-c4cc([N+](=O)[O-])ccc4O)o3)[nH]c2c1	56	0
CN(C)c1ccc(/C=C2\C(=O)Nc3ccc(Br)cc32)cc1	99.0	0
CCCC(CCC)C(=O)Oc1cc(C)[nH]c(=O)c1[N+](=O)[O-]	87.3	0
CCOC(=O)CC1(NC(=O)N2CC3CCCN3c3ccccc32)CCCCC1 (stereo not drawn)	64	0
Cc1ccc(/C=C(/C#N)C(N)=S)s1	0	-
O=C(Nc1ccc(Cl)cn1)c1cnn2c(C(F)(F)F)cc(-c3ccco3)nc12	0	0
O=C(CN1N=C(c2ccc(Cl)cc2)CCC1=O)NCCc1ccc(Cl)cc1	0	0
O=C(C=CC1=Cc2ccccc2OC1)c1cccc(O)c1	0	0
O=C(Nc1c(C(=O)Nc2ccccc2)cnn1-c1ccccc1)c1ccccc1	0	0
Cc1nn(C(=O)c2ccc([N+](=O)[O-])cc2)c(C)c1N=Nc1ccc(Cl)cc1	-	0
Cc1[nH]c(=O)[nH]c(=O)c1S(=O)(=O)N1CCCC(C(=O)Nc2cccc3c2CCCC3)C1 (stereo not drawn)	0	0
O=[N+]([O-])c1ccc(S(=O)(=O)N2CCN(c3ncccn3)CC2)cc1	0	99
OC(COC12CC3CC(CC(C3)C1)C2)CN1CCN(c2ccccc2)CC1 (stereo not drawn)	0	0
CC(=O)N(C1=C(Nc2ccccc2)C(=O)c2ccccc2C1=O)c1ccccc1	55	0
CCCCCc1cc(=O)oc2c(C(CCN3CCCC3)c3ccc4c(c3)OCO4)c(OC)cc(OC)c12 (stereo not drawn)	100.2	0
O=C(c1nnn(-c2ccccc2F)c1-c1ccccn1)N1CCN(c2ncccn2)CC1	0	0
CCN1c2cc(C)ccc2-n2cccc2C12CCN(C(=O)NCc1cccc(OC)c1)CC2	0	0
COc1cc(C=Nc2sc3c(c2C#N)CCCC3)cc2c1OCO2	0	0
SMILES	mHTT CaM bind	Pf apPOL inh
O=C1CCC[C@@H]2[C@H](Cc3ccccc3)[C@@H](O)C[C@@H]3CCN1[C@@H]32	0	0
Cc1nc2sccn2c1-c1csc(Nc2ccc([N+](=O)[O-])cc2)n1	0	0
Cc1oc2ccn(Cc3ccc(F)cc3)c(=O)c2c1C(=O)N1CCN(C(C)C)CC1	0	0
CN1CCN(Cc2ccc3c(c2)Cc2ccccc2-3)CC1	0	0
O=C(Nc1ccc(O)c2c(=O)cc(-c3ccccc3Cl)oc12)c1ccc(Cl)cc1Cl	0	0
O=C(COc1ccc(F)cc1)Nc1nnc(C2CC(=O)N(c3ccc(F)cc3)C2)o1 (stereo not drawn)	68	0
COc1ccc(C(CC(=O)N2CCCC2)c2c[nH]c3ccccc23)cc1 (stereo not drawn)	91	0
COc1ccccc1NCC(O)Cn1c(C)c(C)c2ccccc21 (stereo not drawn)	59	0
O=C(Cc1ccc(Cl)cc1)N1CCC2(CC1)NC(=O)N(Cc1ccc(Cl)cc1)C2=O	0	0
Cc1ncc(CO)c2cc(-c3nnc(Nc4ccc(Cl)cc4)s3)c(=O)oc12	0	0
Cc1cn(-c2ccc(CNC(=O)c3ccccc3)cc2)cn1	0	0
CCN1c2cc(C)ccc2-n2cccc2C12CCN(C(=O)Nc1cccc(OC)c1)CC2	55.5	0
N#C/C(C(=O)Nc1ccccc1)=C(\Nc1ccccc1)SCc1ccccc1F	0	0
O=[N+]([O-])c1ccc(N2CCOCC2)nc1	0	0
COc1ccc(N2C(=O)CSC2c2ccccc2F)cc1 (stereo not drawn)	0	0
CN1C(=O)C2CCCCN2c2ccc(C(=O)NCCc3ccc(Cl)cc3)cc21 (stereo not drawn)	0	0
Cc1noc(C)c1CC(=O)N1CCCn2cc(-c3ccccc3F)nc21	0	0
O=C1Nc2ccc(Br)cc2/C1=C/c1ccc(Cl)cc1Cl	52	0
CCCCOc1ccc2c(c1)C(=O)c1cc(OCCCC)ccc1-2	0	0
O=C(Nc1nnc(C2CC(=O)N(c3ccc(F)cc3)C2)o1)c1ccc(F)cc1 (stereo not drawn)	0	0
CC(C)(C)C(=O)N1CCCC2(CC(c3cccc(Cl)c3)=CO2)C1 (stereo not drawn)	0	0
